What all share (test): NCI-60 one-dose screen, 48 h (100 = growth as untreated, 0 = no growth, -100 = all killed)
Details in all cases: 10 µM unless noted

Assay [1] relates to NCI-H23 lung.
In assay [2] the test system is NCI-H226 lung.
Assay [3] deals with NCI-H322M lung.
In assay [4] the test system is HOP-62 NSCLC.
In assay [5] the test system is NCI-H460 lung.
In assay [6] the test system is HOP-92 NSCLC.
In assay [7] the test system is NCI-H522 lung.
Assay [8] deals with A549/ATCC NSCLC.
Assay [9] relates to 786-0 renal.
Assay [10] relates to COLO 205 colon.
For assay [11], the system named is DU-145 prostate.
Assay [12] has as its system K-562 leukemia.
The test system of assay [13] is MALME-3M melanoma.
Assay [14] has as its system MDA-MB-231 breast.
Assay [15] concerns RXF 393 renal.
Assay [16] deals with SF-268 CNS.
The subject of assay [17] is SF-295 CNS.
Assay [18] has as its system UACC-257 melanoma.
Assay [19] deals with M14 melanoma.

Compounds without any hit were thinned out: in the full panel of roughly 83,000, 20% have a hit.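 Compound tested at a single concentration for 48 hours in 96-well plates; a percent growth value below 10 was scored as active.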 Values without a mark were called inactive. The source made the active and inactive calls.

For `COc1ccc(C(=O)c2sc3nc4c(c(C(F)(F)F)c3c2N)CN(C(C)=O)CC4)cc1OC`, the growth is 90.5% in assay [1]; 78.2% in [2]; 93.1% in assay [3]; 87% in assay [4]; 95.8% in assay [5]; -0.986% (active) in assay [6]. Besides, the growth in assay [7] is 78.5%; in assay [8], 91%; in assay [9] it was 91.9%; in assay [10] it was 92.4%; in assay [11], 104%; in [12] it was 78.2%. Moreover, the growth in [13] was 88%; in [14], 63.8%; in assay [15], 74.7%; in assay [16], 85%; in assay [17] it was 86.2%; in [18], 99.2%. The growth in assay [19] is 100%.

On to `CC[n+]1ccc2c(c1)C(=O)c1nccc3c1c-2nc1ccccc13`, for which the growth in [1] is -27.9% (active); in assay [2] it was -67.1% (active); in [3], -16.3% (active); in assay [4] it was -27.6% (active); in assay [5], -82.1% (active); in assay [6] it was -11.9% (active). Besides, the growth was -38% (active) in assay [7]; -4.31% (active) in [8]; -14.4% (active) in [9]; -23.8% (active) in [10]; -10.9% (active) in assay [11]; 20% in assay [12]. Besides, the growth is -85.5% (active) in assay [13]; -8.92% (active) in [14]; -2.9% (active) in assay [15]; -16.4% (active) in assay [16]; -27.6% (active) in assay [17]; -8.02% (active) in assay [18]. The growth in [19] is -16.3% (active).

As to `CN(C)c1ccc(C2Nc3ccccc3-n3cccc32)cc1` (configuration not stated), the growth was 102% in [1]; 82.8% in assay [2]; 91.9% in [3]; 107% in assay [4]; 85.8% in [5]; 89.7% in [6]. The growth in [7] is 113%; in assay [8] it was 98.3%; in [9] it was 108%; in assay [10], 96%; in [11], 114%; in assay [12] it was 121%. For the same molecule, the growth was 99.6% in assay [13]; 96.5% in assay [14]; 98.5% in assay [15]; 103% in assay [16]; 102% in [17]; 111% in assay [18]. For the same molecule, the growth in [19] is 99.1%.

Turning to `COc1cc(C(=O)/C=C/c2c(C)n([O-])c3ccc(C)cc3[n+]2=O)cc(OC)c1OC`, the growth was 42.2% in [1]; 72.7% in [2]; 97.9% in assay [3]; 102% in [4]; 88.4% in assay [5]; 64.5% in assay [6]. The growth in assay [7] was -81.8% (active); in assay [8] it was 85.8%; in assay [9], 74%; in assay [10] it was -36.6% (active); in assay [11], 49.3%; in assay [12] it was 0.289% (active). Moreover, the growth is 83.8% in assay [13]; 85% in assay [14]; -32.4% (active) in [15]; 59% in [16]; 110% in assay [17]; 47.7% in [18]. In assay [19], the growth is 60.1%.

Take `C/C(=C(/c1ccc(O)cc1)c1ccc(OCCN2CCCC2)cc1)c1ccccc1`: the growth is 68.1% in [1]; 82.9% in [2]; 75.8% in assay [3]; 70.3% in [4]; 24.7% in [5]; 30% in assay [6]. The growth in [7] is 49.8%; in [8], 48.7%; in assay [9] it was 57.1%; in assay [10] it was -56.4% (active); in assay [11], 78.8%; in [12], 2.35% (active). In addition, the growth is 8.05% (active) in [13]; 49.6% in [14]; 42.4% in assay [15]; 63.8% in assay [16]; 44.3% in assay [17]; -29.5% (active) in assay [18]. Also, the growth in assay [19] is -53.7% (active).

Regarding `Cn1c(=O)c2[nH]c(C(O)C(O)C(O)C(O)CO)nc2n(C)c1=O` (configuration not stated), the growth in assay [1] was 100%; in assay [2], 95.1%; in [3], 93.7%; in [4], 96%; in assay [5] it was 107%; in [6] it was 109%. The growth was 86.7% in assay [7]; 88.7% in [8]; 107% in [9]; 103% in assay [10]; 109% in [11]; 95.1% in assay [12]. The growth in assay [13] is 97%; in assay [14], 101%; in assay [15], 115%; in assay [16], 106%; in assay [17], 103%; in [18] it was 93.6%. The growth in assay [19] was 105%.

Consider `CS(=O)(CCCCN=C=S)=NC(=O)c1c(F)c(F)c(F)c(F)c1F` (configuration not stated), for which the growth was 96.7% in assay [1]; 99.6% in [2]; 108% in [3]; 111% in [4]; 88.4% in assay [5]; 107% in assay [6]. Moreover, the growth in assay [7] is 57%; in assay [8], 80.3%; in [9] it was 89%; in [10] it was 89.4%; in [11], 91.1%; in [12], 60.8%. The growth was 58.7% in [13]; 91.8% in assay [14]; 94.2% in assay [15]; 101% in assay [16]; 97.8% in assay [17]; 83.5% in assay [18]. In addition, in assay [19], the growth is 98.4%.

Turning to `O=C(O)c1ccc(=O)[nH]n1`, the growth in assay [1] is 103%; in assay [2], 107%; in assay [3], 117%; in [4], 111%; in [5], 112%; in assay [6], 87.9%. Also, the growth was 106% in [7]; 116% in assay [8]; 116% in assay [9]; 111% in assay [10]; 135% in assay [11]; 102% in assay [12]. Also, the growth in [13] is 120%; in [14], 103%; in assay [15], 122%; in assay [16], 125%; in assay [17], 109%; in assay [18], 105%. Further, in assay [19], the growth was 107%.

The values are drawn from PubChem BioAssay (NCI).
